The list is not random: actives were taken first. Their share in the collection is about 11%.
HEK293 tox – cytotoxic compounds in HEK 293 cells; HEK 293 viability, ATP luminescence (CellTiter-Glo), 48-72 h; Potency, µM (top dose mostly 115 µM), without a hit: top-dose activity change, negative = cytotoxicity, actives largely listed as inhibitors; actives 6.6% (n = 94,000); note: nearly all actives have a fitted effect of over 60% in size
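Viability of HEK 293 cells, plated at 250 cells/well, was judged by cellular ATP after compound treatment for 48 or 72 hr. Luminescence was imaged 10 min after CellTiter-Glo addition at room temperature.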
hNpr1 antagonist – human Npr1 receptor antagonism. P16066. HEK293 hNpr1 GloSensor cGMP, ANP-stimulated luminescence. Potency, µM (highest dose often 46.3 µM), inactives show at the highest dose activity change, negative = inhibition, most hits filed as inhibitors. actives 1.6% (n = 76,000); calls by dose curve; note: nearly all actives have a fitted effect of over 60% in size
Target sequence (P16066 whole entry, looked up): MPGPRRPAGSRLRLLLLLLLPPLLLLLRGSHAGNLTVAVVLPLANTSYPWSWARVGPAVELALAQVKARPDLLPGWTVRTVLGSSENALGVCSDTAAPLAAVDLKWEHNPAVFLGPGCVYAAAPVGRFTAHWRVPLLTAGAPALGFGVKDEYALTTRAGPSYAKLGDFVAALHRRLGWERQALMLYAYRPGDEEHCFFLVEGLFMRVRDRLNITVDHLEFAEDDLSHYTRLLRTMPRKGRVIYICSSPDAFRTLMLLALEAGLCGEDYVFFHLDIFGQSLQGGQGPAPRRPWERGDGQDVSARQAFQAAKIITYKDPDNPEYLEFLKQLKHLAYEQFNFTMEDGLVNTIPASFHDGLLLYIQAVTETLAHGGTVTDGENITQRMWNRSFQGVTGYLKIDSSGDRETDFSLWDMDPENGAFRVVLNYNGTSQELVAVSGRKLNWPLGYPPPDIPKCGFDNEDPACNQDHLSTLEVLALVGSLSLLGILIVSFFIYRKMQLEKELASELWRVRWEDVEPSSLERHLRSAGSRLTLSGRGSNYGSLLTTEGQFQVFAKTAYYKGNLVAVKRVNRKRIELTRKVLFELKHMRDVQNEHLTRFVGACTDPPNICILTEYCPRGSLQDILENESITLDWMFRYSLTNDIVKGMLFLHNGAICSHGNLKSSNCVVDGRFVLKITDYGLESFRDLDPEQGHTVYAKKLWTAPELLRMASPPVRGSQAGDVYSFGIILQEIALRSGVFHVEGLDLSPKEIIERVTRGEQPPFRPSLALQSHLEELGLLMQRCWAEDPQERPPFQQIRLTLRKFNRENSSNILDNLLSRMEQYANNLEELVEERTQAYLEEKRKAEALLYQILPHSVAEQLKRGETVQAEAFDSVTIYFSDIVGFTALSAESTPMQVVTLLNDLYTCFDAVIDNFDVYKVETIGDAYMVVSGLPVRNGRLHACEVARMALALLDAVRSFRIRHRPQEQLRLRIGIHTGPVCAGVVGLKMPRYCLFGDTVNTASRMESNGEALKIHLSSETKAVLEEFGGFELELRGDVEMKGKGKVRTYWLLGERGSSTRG
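HEK293 cells stably expressing human Npr1 and cGMP GloSensor pGS-40F, loaded 2 h with 2% GloSensor reagent, given compound 30 min at room temperature. Luminescence read before and 20 min after 0.1 nM hNppA.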
NIH3T3 tox – kills NIH 3T3 cells; NIH 3T3 viability, CellTiter-Glo ATP luminescence, 48-72 h; Potency, µM (highest dose often 96.7 µM), inactives show top-dose activity change, negative = cytotoxicity, most hits filed as inhibitors; actives 4.3% (n = 94,000); AID 1345082; note: nearly all actives have a fitted effect of over 55% in size
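ATP-dependent luminescence (CellTiter-Glo) served as the viability signal for NIH 3T3 cells treated with compound for 48 or 72 hr at 37 °C.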
Luciferase inh – blocks purified firefly luciferase enzyme activity; actives 2.5% (n = 76,000); AID 1347043; P08659; purified P. pyralis luciferase, luminescence, biochemical; Potency, µM (top dose mostly 115 µM), most hits filed as inhibitors; note: nearly all actives have a fitted effect of over 65% in size
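Purified P. pyralis luciferase (10nM final) in 50mM Tris acetate pH 7.5, 10mM Mg acetate, 0.01% Tween-20, 0.05% BSA with 10uM D-luciferin and 10uM ATP. Compounds titrated qHTS. Luminescence imaged on CCD.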
Starred values were filed as active, the others as inactive; i = inactive; ? = inconclusive; / = no result shown; [ ] = another dose, or the depositor's remark. Unless noted, calls come from the whole dose curve; as a rule, active = well fitted curve in the direction sought with a large enough effect; inconclusive = small, poorly fitted or top-dose-only effect, or another doubt; inactive = no such curve, though single readings can be large; an effect the other way counts as inactive or inconclusive. % is set by controls: 0 for no effect and ±100 for the full control effect; potency is the fitted concentration of half-maximal effect.

SMILES | HEK293 tox | hNpr1 antagonist | NIH3T3 tox | Luciferase inh
CC(C)c1noc(C2CCCN2C(=O)c2cc(-c3cccs3)n(C)n2)n1 (stereo not drawn) | -29% | 1% | -22% | 32µM*
O=C([C@@H]1C[C@H](F)CN1C(=O)Cc1cccs1)N1CCc2ccccc2C1 | -13% | -1% | -7% | i
CC(=O)N1CCC(N2CCOC[C@H]2c2ncc(C(C)(C)C)[nH]2)CC1 | 3%[172 µM] | 1%[70.6 µM] | -2%[174 µM] | i
O=C(NC[C@H]1OC[C@@H](NC2CCCCC2)[C@@H]1O)C1CCCC1 | i | 4%[70.6 µM] | i | i
COCCN1CCCCCC(O)c2cc(C(=O)NCCc3ccccn3)ccc21 (stereo not drawn) | i | -4% | -12% | i
COCCN(Cc1c(C)nn(C)c1C)C(=O)[C@H]1CC[C@@H](N)C1 | -12% | 9% | -5% | i
COc1ccc(N2CCN(C(=O)Cn3c(-c4cccc(Cl)c4)nc(C)c(CCO)c3=O)CC2)cc1 | 45µM* | -13% | -13% | i
COc1cc(C(=O)N2CCN(c3cc(-c4ccc(Cl)cc4)[nH]n3)CC2)cc(OC)c1OC | ? | ? | 25µM* | i
N#Cc1ccc(CN2C[C@@H]3C[C@H]2C(=O)N(Cc2ccccc2)c2ccccc2O3)cc1 | 50µM* | ? | ? | i
COc1ccc2[nH]c3c(c2c1)CCNC31CCN(C(=O)C(C)(C)C)CC1 | ? | 8% | ? | i
CCCNC(=O)C1COC2(CCN(C(=O)c3ccc(F)cc3)CC2)N1C(=O)c1ccc(F)cc1 (stereo not drawn) | 4% | -4% | -23% | i
Cc1ccc(C2Cn3cnc(C(=O)N4CCC(C(=O)NCCCc5ccccc5)CC4)c3CO2)cc1 (stereo not drawn) | 3% | 4% | i | 32µM*
Clc1ccc(-c2cnc([C@@H]3COCCN3Cc3ccccc3)[nH]2)cc1 | 89µM* | ? | ? | i
O=C(NC[C@H]1Cn2cc(-c3ccccc3)nc2CO1)Nc1ccc(F)cc1 | -19%[172 µM] | -16%[70.6 µM] | ? | i
COc1ccccc1-c1cc(C(=O)NCc2cccc(Cl)c2)nn2cccc12 | 45µM* | / | ? | /
COc1cccc(CN2Cc3nc(Oc4ccccc4)ccc3OCC2=O)c1 | ? | -22%[70.6 µM] | ? | i
COCC(=O)NCc1cc2n(n1)CCCN(Cc1cnn(C)c1C)C2 | i | 2% | 2% | i
CC(=O)N1CCN(C(=O)C[C@@H]2C[C@@H](C(C)C)[C@H](CNC(=O)c3cncnc3)C=C2C)CC1 | 2% | 4% | 1% | i
COc1ncc(-c2nccc3c(=O)cc(N4CCN(C)CC4)oc23)cn1 | -13%[172 µM] | 1%[70.6 µM] | 89µM* | i
COc1cccc(-c2ccc(C(=O)NCCNC(=O)Cc3ccc(F)cc3)cc2)c1 | 89µM* | / | ? | /
Cc1noc(C)c1-c1cc2c(cc(C)n2C)c(-c2cccc(CO)c2)n1 | ? | -20%[70.6 µM] | 45µM* | i
O=C(c1ccc(C(F)(F)F)cc1)N1CCCN(c2ccnc3ccnn23)CC1 | 22µM* | / | ? | /
CC(C)C[C@@H]1N[C@H](C(=O)NC2CCCC2)Cc2cn(CC3CC3)c3cccc1c23 | 45µM* | 4%[70.6 µM] | 35µM* | i
Cc1cc(-c2cc3c(cn2)CN(Cc2ccc(F)c(F)c2)CCN3)ccn1 | 71µM* | 3%[70.6 µM] | ? | 40µM*
COc1ccc(CN2CCc3nc(C(=O)Nc4cccnc4)oc3CC2)cc1OC | ? | -17%[70.6 µM] | ? | i
SMILES | HEK293 tox | hNpr1 antagonist | NIH3T3 tox | Luciferase inh
COc1ccc(NC(=O)c2ccc3oc(-c4ccccn4)nc3c2)cc1 | ? | / | -26% | /
O=C(N[C@@H]1CN(Cc2ccc(Cl)c(F)c2)C[C@H]1CO)C1CCC1 | ? | 3% | -13% | i
CC1=C[C@@H](CNC(=O)C(C)(C)C)[C@H](C(C)C)C[C@H]1Cc1nnc(-c2ccccc2F)o1 | 32µM* | -27%[70.6 µM] | ? | i
COc1ccccc1C(=O)N1CCCn2nc(C)c(-c3cccnc3N3CCOCC3)c21 | i | 5%[70.6 µM] | ? | i
CCc1cccc2c(C(CC(=O)NCCc3ccc(OC)c(OC)c3)c3cccc(F)c3)c[nH]c12 (stereo not drawn) | 28µM* | -16% | ? | i
O=C(c1ccc(F)c(Cl)c1)N1CCC2(CC1)CN(c1ccccc1)C2=O | 89µM* | -1% | 40µM* | i
COc1cccc(-c2cnc3n[nH]c(-c4ccccc4)c3n2)c1 | 56µM* | -5%[70.6 µM] | 40µM* | i
CC1(C(=O)NCc2cccnc2)CCCc2cnc(NCc3ccccc3)nc21 (stereo not drawn) | ? | 6%[70.6 µM] | 50µM* | i
Cc1cc(Cl)ccc1S(=O)(=O)N1CCCC(Cn2c(C)nc3cccnc32)C1 (stereo not drawn) | 20µM* | ? | 11µM* | i
O=C1COc2ccc(NCc3cccs3)nc2CN1Cc1ccc(C(F)(F)F)cc1 | 79µM* | ? | 79µM* | i
COc1cccc(C(O)c2nc(C(=O)N3CCN(c4ccccn4)CC3)c(C)o2)c1 (stereo not drawn) | ? | 2%[70.6 µM] | -8%[138 µM] | i
Cc1ccccc1OC1(C(=O)O)CCN(c2cncc(C(N)=O)n2)CC1 | -6% | 0% | -9% | i
O[C@@H]1C[C@@H](c2nc(-c3ccccc3)no2)N(Cc2cc3ccccc3o2)C1 | ? | 2%[70.6 µM] | ? | 40µM*
O=C1CC(c2ccccc2)N(C(=O)C2CC2)CCCN(C(=O)c2ccoc2)CCN1 (stereo not drawn) | -18% | 1% | -5% | i
COCCN1C(=O)c2ccccc2C(C(=O)Nc2nc3ccccc3[nH]2)C12CCCCC2 (stereo not drawn) | 79µM* | -15% | ? | i
CCCCN(CC)C(=O)CC1CCCN(c2cn[nH]c(=O)c2)C1 (stereo not drawn) | 1% | 14% | -8% | i
CC(=O)N1CCC(N2C(=O)c3c(c(C)nn3-c3ccccc3)C2C)C1 (stereo not drawn) | -17%[172 µM] | / | ? | /
CCC(=O)N1CCC(CC)(N2CCN(S(=O)(=O)c3cc(Cl)ccc3OC)CC2)C1 (stereo not drawn) | ? | 5% | -22% | i
CN1CCN(C)c2cc(-c3ccc(N4CCOCC4)cc3)ncc2C1 | ? | -3%[70.6 µM] | ? | i
c1ccc2c(c1)CCN2c1nccnc1OC1CCNC1 (stereo not drawn) | -35% | -12% | -13% | i
O=C(NCc1ccc(Cl)cc1)c1cc2cccnn2n1 | ? | 0%[70.6 µM] | ? | 45µM*
O=C1NC(=NC2CCCCC2)C2(CCN(CC3CCCCC3)CC2)N1c1cc(F)cc(F)c1 | -12% | / | -19% | /
CCc1nn(-c2ccc(OC)cc2)c(Oc2ccccc2F)c1CCC(=O)N(CC)CC | ? | -16% | 45µM* | i
